Records with an inconclusive call do not appear. Activity calls are given as the source filed them. Unless noted, calls follow the shape of the dose curve; as a rule, active = well fitted curve in the direction sought with a large enough effect; inconclusive = small, poorly fitted or top-dose-only effect, or another doubt; inactive = no such curve, though single readings can be large; an effect the other way counts as inactive or inconclusive.
What was measured:
[1] = target: Mitogen-activated protein kinase 10 (Mus musculus) (UniProt Q61831); test: JNK3 AlphaScreen Assay (AID 530; active = well fitted curve in either direction with a large enough effect, not every such curve was filed as active;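 also: kinase came from lysate of stimulated human HepG2 cells; signal reports phosphorylation of biotinylated GST-cJun 1-79 at Ser73 with 10 µM ATP; % is scaled to controls: 0 for no effect and ±100 for the full control effect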)
In short: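 JNK3 came from HepG2 lysates pre-activated with IL-1beta and TNF-alpha and phosphorylated biotinylated GST-cJun (1-79) at 10 uM ATP, pH 7.6, room temperature. Compounds were titrated. AlphaScreen signal used anti-phospho-cJun (Ser73) antibody.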

[2] = Cell Viability - NIH 3T3 (AID 541); details: NIH 3T3 cell viability, qHTS; activity change, negative = cytotoxicity: at 92.2 µM (top of the series);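 also: cells exposed to compound for 40 hours; plate controls were DMSO alone for no effect and tamoxifen positive control for full effect; nearly all actives have a fitted effect of over 25% in size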
In short: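 NIH 3T3 mouse embryo fibroblasts (1000 cells/well) were plated in complete medium and treated with compound for 40 hr at 37 °C. Viability was read as intracellular ATP by CellTiter-Glo luminescence; AC50 values came from Hill-equation fits of concentration-response data.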

[3] = Cell Viability - Mesenchymal (AID 546);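 also: cells exposed to compound for 40 hours before reading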
In short: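 Normal human renal glomerulus-derived kidney mesenchymal cells, 1000 per well in complete medium, were treated with compounds for 40 hr at 37 °C. Viability was read as intracellular ATP by CellTiter-Glo luminescence; AC50 values came from Hill-equation fits of qHTS concentration-response data.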

[4] = Cellular Toxicity (caspase-3) Hek293 (AID 664); details: HEK293 caspase-3 activation, DMSO = 0%, 100 µM tamoxifen = 100%; at 92.2 µM (top of the series);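 also: cells exposed to compound for 16 h at 37 °C before readout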
In short: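 HEK293 cells were exposed to compounds in complete medium for 16 hr at 37 °C, then caspase-3/7 activity was read by Caspase-Glo 3/7 luminescence after 20 min at room temperature. Data normalized to DMSO and 100 uM tamoxifen; AC50 from Hill fits.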

[5] = target: Cytochrome P450 3A4 (Homo sapiens) (UniProt P08684); test: qHTS Assay for Inhibitors and Substrates of Cytochrome P450 3A4 (AID 884); also: % is scaled to controls: 0 for no effect and ±100 for the full control effect; nearly all actives have a fitted effect of over 50% in size
Cytochrome P450 3A4 (Homo sapiens), sequence (P08684 whole entry, looked up): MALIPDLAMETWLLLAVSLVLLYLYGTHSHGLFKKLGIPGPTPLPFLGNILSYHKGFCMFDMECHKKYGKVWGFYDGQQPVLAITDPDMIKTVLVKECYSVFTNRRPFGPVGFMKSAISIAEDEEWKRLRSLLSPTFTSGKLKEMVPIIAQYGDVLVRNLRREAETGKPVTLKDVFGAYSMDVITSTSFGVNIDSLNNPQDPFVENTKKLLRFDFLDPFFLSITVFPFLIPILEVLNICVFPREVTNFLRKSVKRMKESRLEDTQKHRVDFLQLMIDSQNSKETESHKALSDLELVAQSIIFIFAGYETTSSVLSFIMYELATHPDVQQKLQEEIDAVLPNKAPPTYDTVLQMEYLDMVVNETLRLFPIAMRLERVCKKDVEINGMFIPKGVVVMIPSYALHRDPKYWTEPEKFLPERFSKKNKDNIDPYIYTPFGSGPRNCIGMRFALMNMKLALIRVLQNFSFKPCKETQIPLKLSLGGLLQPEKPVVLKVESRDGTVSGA
In short: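 20 nM human CYP3A4 with 25 uM Luciferin-PPXE (at KM) in 200 mM KPO4, preincubated 10 min with compound; NADPH regeneration started a 60 min RT reaction. Luciferin detected by luminescence, normalized to 57 uM ketoconazole as full inhibition.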

[6] = MultiTox-Fluor Cytotoxicity Assay - LYMP1-002 - Live Cells (AID 955); also: % is scaled to controls: 0 for no effect and ±100 for the full control effect
In short: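 Human lymphoblastoid LYMP1-002 cells, 2500/well in complete medium, rested 5 hr at 37 C, then exposed to compounds for 16 hr at 37 C. Live-cell protease cleavage of GF-AFC read by fluorescence (Ex/Em 405/510) after 60 min at room temperature; AC50 from Hill fits.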

[7] = MultiTox-Fluor Cytotoxicity Assay - LYMP1-002 - Dead Cells (AID 960);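 also: 0% = DMSO and 100% = tetraoctylammonium bromide; nearly all actives have a fitted effect of over 60% in size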
In short: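 Human lymphoblastoid cells (LYMP1-002), 2500/well in complete medium, were exposed to compounds for 16 hr at 37 C. Dead-cell protease activity was read as bis-AAF-R110 fluorescence (Ex/Em 485/520), normalized to DMSO and 15 uM tetraoctylammonium bromide; AC50 from Hill fits.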

[8] = Cell Viability - LYMP2-003 (AID 965);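 also: cells exposed to compounds for 24 h before reading; 0% = DMSO only and full effect = 92 µM tetraoctylammonium bromide; nearly all actives have a fitted effect of over 50% in size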
In short: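 Acute cytotoxicity is scored as a concentration-dependent drop in intracellular ATP, measured by luciferase luminescence in human lymphoblastoid cells treated for 24 hours at 37 C. AC50 values derive from Hill-equation modelling.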

[9] = Cell Viability - LYMP2-017 (AID 972); also: % is scaled to controls: 0 for no effect and ±100 for the full control effect; nearly all actives have a fitted effect of over 55% in size
In short: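 Human lymphoblastoid cells (2500/well) were seeded in complete medium, held 5 hr at 37 C, then exposed to compounds for 24 hr at 37 C. Intracellular ATP was read by CellTiter-Glo luminescence after 30 min at room temperature, with AC50 values from Hill-equation fits.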

[10] = Cell Viability - LYMP2-021 (AID 974);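 also: compound exposure lasts 24 hours at 37 °C; % is scaled to controls: 0 for no effect and ±100 for the full control effect; nearly all actives have a fitted effect of over 55% in size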
In short: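 Human lymphoblastoid cells (2500/well) were preincubated 5 hr at 37 C, then exposed to compounds for 24 hr at 37 C in complete medium. Intracellular ATP was read by CellTiter-Glo luminescence; AC50 came from Hill-equation fits of concentration-response data.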

[11] = Cell Viability - LYMP2-016 (AID 984); also: % is scaled to controls: 0 for no effect and ±100 for the full control effect; nearly all actives have a fitted effect of over 55% in size
In short: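 Acute toxicity in a Coriell human lymphoblastoid line is scored as loss of intracellular ATP over 24 h of treatment in complete medium. CellTiter-Glo signal is fitted across concentrations with the Hill equation to give AC50.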

[12] = Cell Viability - LYMP1-002 - Assay at 24 hr (AID 993); also: % is scaled to controls: 0 for no effect and ±100 for the full control effect
In short: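 Human lymphoblastoid LYMP1-002 cells, 2500/well in complete medium, were treated with compounds for 24 h at 37 C; intracellular ATP was read by CellTiter-Glo luminescence. AC50 values came from Hill-equation fits of qHTS concentration-response data.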

[13] = qHTS assay for small molecule disruptors of the mitochondrial membrane potential - 5 hr assay (AID 651755; calls by dose curve; also: % is scaled to controls: 0 for no effect and ±100 for the full control effect; nearly all actives have a fitted effect of over 40% in size)
In short: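 HepG2 cells, attached overnight at 37C, were exposed to compound or DMSO for 5 hr at 37C, 5% CO2. Mito-MPS dye was then added for 30 min, and fluorescence read at 490/535 nm (monomers) and 540/590 nm (aggregates).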

[14] = target: Tumor necrosis factor (Homo sapiens) (UniProt P01375); test: qHTS assay to identify small molecules that stimulate Tumor Necrosis Factor-alpha (TNF-alpha) secretion (AID 651757; active = well fitted curve in the direction sought with a large enough effect in the signal ratio; the % refers to the signal ratio; also: 0% is about no effect)
Tumor necrosis factor (Homo sapiens), sequence (P01375 whole entry, looked up): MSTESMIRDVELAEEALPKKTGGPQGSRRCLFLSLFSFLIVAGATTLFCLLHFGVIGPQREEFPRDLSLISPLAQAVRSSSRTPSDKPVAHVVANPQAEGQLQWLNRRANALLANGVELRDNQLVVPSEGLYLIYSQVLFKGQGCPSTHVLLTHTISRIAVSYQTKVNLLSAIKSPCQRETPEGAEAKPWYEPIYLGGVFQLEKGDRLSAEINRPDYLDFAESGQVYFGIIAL
In short: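 THP-1 cells were exposed to compounds for 17 hrs at 37 C, after which secreted TNF-alpha was measured by homogeneous HTRF (TR-FRET) using cryptate- and XL665-labeled anti-TNF-alpha antibodies, read after 3 hr at room temperature.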

[15] = target: Nuclear receptor ROR-gamma (Homo sapiens) (UniProt P51449); test: qHTS assay for small molecule antagonists of the retinoid-related orphan receptor gamma (ROR-gamma) signaling pathway (AID 651802); also: % is scaled to controls: 0 for no effect and ±100 for the full control effect; nearly all actives have a fitted effect of over 60% in size
Nuclear receptor ROR-gamma (Homo sapiens), sequence (P51449 whole entry, looked up): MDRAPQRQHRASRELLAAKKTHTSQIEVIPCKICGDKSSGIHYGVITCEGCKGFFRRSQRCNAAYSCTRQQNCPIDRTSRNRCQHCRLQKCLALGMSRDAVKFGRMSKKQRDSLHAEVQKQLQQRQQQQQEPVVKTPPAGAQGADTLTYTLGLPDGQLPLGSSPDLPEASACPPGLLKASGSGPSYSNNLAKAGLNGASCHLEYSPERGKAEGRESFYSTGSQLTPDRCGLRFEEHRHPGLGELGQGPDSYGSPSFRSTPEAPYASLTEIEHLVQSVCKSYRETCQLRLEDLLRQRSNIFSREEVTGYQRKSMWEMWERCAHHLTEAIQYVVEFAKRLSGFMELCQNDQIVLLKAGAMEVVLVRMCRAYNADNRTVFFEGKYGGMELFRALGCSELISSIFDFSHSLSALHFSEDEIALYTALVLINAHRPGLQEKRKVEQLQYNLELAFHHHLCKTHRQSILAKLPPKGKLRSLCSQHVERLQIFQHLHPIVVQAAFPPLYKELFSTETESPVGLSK
In short: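 CHO cells carrying TET-inducible ROR-gamma and an ROR response element–luciferase reporter were exposed to compound, then induced with doxycycline. After 16hr at 37C, luminescence was read; lower signal indicates antagonism.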

[16] = qHTS assay for small molecule agonists of the antioxidant response element (ARE) signaling pathway measured by Nrf2-dependant transcriptional activity - cell viability counter screen (AID 720653; active = well fitted curve in the direction sought with a large enough effect in the repeat runs; an effect the other way counts as inactive or inconclusive; also: % is scaled to controls: 0 for no effect and ±100 for the full control effect); details: ARE-bla HepG2 viability, CellTiter-Glo ATP luminescence, 16 h; active compounds read low
In short: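 ARE-bla HepG2 cells (2,000/well) rested 5 hrs at 37C/5% CO2, then exposed to compounds in DMSO for 16 hrs. Viability was read in the same wells as intracellular ATP by luminescence, 30 min at room temperature after reagent addition.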

[17] = target: Nuclear receptor subfamily 1 group I member 2 (Rattus norvegicus) (UniProt Q9R1A7); test: qHTS assay for small molecule activators of the rat pregnane X receptor (rPXR) signaling pathway (AID 651751; call rule not given here; also: 0% is about no effect); details: rPXR reporter cells, luciferase (One-Glo), 24 h
Nuclear receptor subfamily 1 group I member 2 (Rattus norvegicus), sequence (Q9R1A7 whole entry, looked up): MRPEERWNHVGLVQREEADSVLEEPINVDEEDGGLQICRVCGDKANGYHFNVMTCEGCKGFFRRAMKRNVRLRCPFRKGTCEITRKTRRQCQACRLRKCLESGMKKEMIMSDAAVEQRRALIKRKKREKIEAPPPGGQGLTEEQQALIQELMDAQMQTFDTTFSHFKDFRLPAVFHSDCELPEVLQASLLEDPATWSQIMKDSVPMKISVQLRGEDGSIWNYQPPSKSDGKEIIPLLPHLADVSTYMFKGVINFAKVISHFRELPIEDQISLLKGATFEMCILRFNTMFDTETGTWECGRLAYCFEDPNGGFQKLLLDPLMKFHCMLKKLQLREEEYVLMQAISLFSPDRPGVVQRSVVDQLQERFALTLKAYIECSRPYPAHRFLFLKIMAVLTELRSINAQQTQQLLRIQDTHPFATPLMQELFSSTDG

[18] = qHTS assay for small molecule activators of the human pregnane X receptor (PXR) signaling pathway (AID 720659; call rule not given here; also: 0% is about no effect)
[19] = Cellular Toxicity (caspase-3) MRC-5 (AID 659);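 also: 0% = DMSO basal and 100% = 10 µM staurosporine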
In short: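 Luminescence from caspase-cleaved aminoluciferin substrate (Caspase-Glo 3/7, 1 hr RT) reports caspase 3/7 activity in MRC-5 lung fibroblasts after 16 hr compound exposure. Normalized to DMSO basal and 10 uM staurosporine as 100%; AC50 from Hill fits.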

[20] = target: Vitamin D3 receptor (Homo sapiens) (UniProt P11473); test: qHTS assay for small molecule agonists of vitamin D receptor signaling (AID 588543; calls by dose curve;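 also: 0% = DMSO basal and 100% = reference agonist control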)
Vitamin D3 receptor (Homo sapiens), sequence (P11473 whole entry, looked up): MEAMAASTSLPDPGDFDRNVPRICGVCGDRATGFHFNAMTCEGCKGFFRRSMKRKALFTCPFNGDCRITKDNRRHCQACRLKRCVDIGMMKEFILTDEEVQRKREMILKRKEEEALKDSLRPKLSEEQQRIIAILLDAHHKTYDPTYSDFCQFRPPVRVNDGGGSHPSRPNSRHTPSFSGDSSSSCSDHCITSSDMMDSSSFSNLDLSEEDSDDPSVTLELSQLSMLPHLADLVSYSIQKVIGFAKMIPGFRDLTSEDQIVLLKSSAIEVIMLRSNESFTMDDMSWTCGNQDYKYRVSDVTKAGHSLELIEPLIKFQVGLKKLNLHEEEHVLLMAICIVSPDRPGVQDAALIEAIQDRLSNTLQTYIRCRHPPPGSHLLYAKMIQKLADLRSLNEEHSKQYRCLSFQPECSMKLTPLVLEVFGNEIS
In short: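 qHTS in agonist mode: compound titrations stimulate a VDR-driven β-lactamase reporter in HEK293T cells over 16 h at 37 °C. Response normalized to 50 nM 1α,25-dihydroxyvitamin D3 = 100%, DMSO = 0%; Hill fitting gives EC50 and maximal response.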

O=[N+]([O-])c1ccccc1-c1ccccc1
inactive: Potency [1] | Potency [2] | Potency [3] | caspase-3 activation [4] -1.39% | Potency [5] | outcome [6] | Potency [7] | Potency [8] | Potency [9] | Potency [10] | Potency [11] | Potency [12] | Potency [13] | outcome [14] | Potency [15] | max response [16] 1.78% | max response [17] 0.722% | outcome [18]

C=CC(=O)OCC(C)C
inactive: Potency [1] | Potency [2] | Potency [3] | outcome [19] | caspase-3 activation [4] -0.317% | Potency [5] | outcome [6] | Potency [7] | Potency [8] | Potency [9] | Potency [10] | Potency [12] | outcome [20] | outcome [14] | Potency [15] | max response [16] -10.1% | max response [17] -2.18% | outcome [18]

Oc1c(Cl)cccc1Cl
inactive: Potency [1] | Potency [2] | Potency [3] | outcome [19] | caspase-3 activation [4] 1.84% | Potency [5] | outcome [6] | Potency [7] | Potency [8] | Potency [9] | Potency [10] | Potency [11] | Potency [12] | outcome [20] | Potency [13] | outcome [14] | Potency [15] | max response [16] 9.38% | max response [17] 5.06% | outcome [18]

C/C=C/CC#N
inactive: Potency [1] | Potency [2] | Potency [3] | outcome [19] | caspase-3 activation [4] 1.26% | Potency [5] | outcome [6] | Potency [7] | Potency [9] | Potency [10] | Potency [11] | Potency [12] | Potency [13] | outcome [14] | Potency [15] | max response [16] -11.2% | max response [17] -0.823% | outcome [18]

CCOC(=O)CBr
inactive: Potency [1] | Potency [2] | Potency [3] | outcome [19] | Potency [5] | Potency [7] | Potency [8] | Potency [9] | Potency [10] | Potency [11] | Potency [12] | outcome [20] | Potency [13] | outcome [14] | Potency [15] | max response [16] 1.03% | max response [17] 2.21% | outcome [18]

Cc1ccc(N)c(C)c1
inactive: Potency [1] | Potency [2] | Potency [3] | caspase-3 activation [4] 1.54% | Potency [5] | outcome [6] | Potency [7] | Potency [9] | Potency [10] | Potency [11] | Potency [12] | outcome [20] | Potency [13] | outcome [14] | max response [16] -6.08% | max response [17] -0.287% | outcome [18]

C=CC(=O)OC
inactive: Potency [1] | Potency [2] | Potency [3] | outcome [19] | caspase-3 activation [4] 2% | Potency [5] | outcome [6] | Potency [7] | Potency [10] | Potency [11] | outcome [20] | Potency [13] | outcome [14] | Potency [15] | max response [16] 8.65% | max response [17] 0.297% | outcome [18]

— PubChem BioAssay (NCATS)
